Experimental data reported in PubChem BioAssay AID1745853 (National Center for Advancing Translational Sciences (NCATS), 2022).
Screen size: about 25,000 compounds; about 970 (3.9%) were called active. Not shown: some 8% with an inconclusive outcome. This is one part of a sample in which actives are shown more often than they occur. The rule behind the calls is not given here.

How the values were obtained:
Experiment in all cases: Primary Screen for Target Class Profiling of Small Molecule Inhibitors of Methyltransferases
[1] = target: Catechol O-methyltransferase (Homo sapiens) (UniProt P21964); conditions: purified enzyme, MTase-Glo SAH luminescence; at 40 µM; stronger effect = lower value
Chain of Catechol O-methyltransferase (Homo sapiens) (P21964 whole entry, looked up): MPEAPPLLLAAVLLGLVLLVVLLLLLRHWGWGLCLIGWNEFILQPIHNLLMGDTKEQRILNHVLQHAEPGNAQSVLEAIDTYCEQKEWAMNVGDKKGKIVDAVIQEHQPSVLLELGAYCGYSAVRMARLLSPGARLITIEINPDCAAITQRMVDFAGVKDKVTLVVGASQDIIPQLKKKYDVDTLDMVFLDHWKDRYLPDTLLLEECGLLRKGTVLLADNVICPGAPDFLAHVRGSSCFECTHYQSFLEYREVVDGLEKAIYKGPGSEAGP
From the text: (§1) PI: Matthew D. Hall Ph.D. and Quinlin M. Hanson Ph.D.
(§2) National Center for Advancing Translational Sciences (NCATS)
(§3) National Institute of Health (NIH), Rockville, MD
(§4) Target class profiling (TCP) is a chemical biology approach amenable to investigating understudied biological targets. TCP is achieved by developing a generalizable assay platform and applying it to screen a curated set of compound libraries against representative members of a target class. Small molecule methyltransferases (SMMTase) are a subclass of methyltransferase that act on metabolites to modulate signaling pathways, metabolize xenobiotics, or balance the available methyl pool. We screened four curated libraries totaling 27,574 unique compounds against the SMMTases nicotinamide N-methyltransferase (NNMT), phenylethanolamine N-methyltransferase (PNMT), histamine N-methyltransferase (HNMT), glycine N-methyltransferase (GNMT), catechol O-methyltransferase (COMT), and guanidinoacetate N-methyltransferase (GAMT). The data generated by this TCP can be leveraged for informed tool molecule development. For example, in the associated publication we identified a chemotype of HNMT-selective inhibitors. Additionally, we identified a putative SMMTase-selective inhibitor with potential as a tool molecule for studying broader methyltransferase biology.
(§5) High-through put screening assays were developed at the National Center for Advancing Translational Science (NCATS) for the enzymes NNMT, PNMT, HNMT, GNMT, COMT, and GAMT. Enzymatic activity was measured as a function of SAM cofactor conversion using the MTase Glo kit (Promega) for all enzymes. All assays were performed in 1536-well format with substrates and SAM concentrations at KM values. Enzyme concentration and assay timing were optimized for 10-20% SAM conversion. Initial screening of 27,574 compounds was done as single-point assays using the highest compound concentration (40 uM). […] These compounds were replated in 11-point dose response and assayed against NNMT, PNMT, HNMT, GNMT, COMT, GAMT, and a counter-assay. The IC50 and efficacy (maximal response) values were determined for each dose-response curve. These values are also accounted for in the area under the curve (AUC) values.
(§6) PROTOCOL TABLE (as described by Inglese J, Shamu CE and Guy RK. 2007)
(§7) SEQUENCE No. (e.g., 1, 2, 3, etc.); […] (e.g., Cells, Incubation, Reagent, etc.); VALUE; DESCRIPTION.
(§8) 1; Reagent; 2 uL; SMMTase Enzyme (2x) in reaction buffer, columns 1- 48.
(§9) 2; Reagent; 1 uL; SAM (4x) in reaction buffer, columns 1-48.
(§10) 3; Controls; 23 nL; DMSO in column 4; sinefungin in DMSO (0 uM - 40 uM) in 7-point 1:2 dilution series (n = 2) in column 2.
(§11) 4; Compounds; 23 nL; Columns 5-48.
(§12) 5; Reagent; 1 uL; Substrate (4x) in reaction buffer, columns 2-48.
(§13) 6; Time; 20-30 min; Incubation.
(§14) 7; Reagent; 1 uL; MTase-Glo reagent (5X), columns 1-48.
(§15) 8; Time; 30 min; Incubation.
(§16) 9; Reagent; 5 uL; MTase-Glo Detection reagent, columns 1-48.
(§17) 10; Time; 30 min; Incubation, luminescence evolution.
(§18) 11; Detection; Luminescence; ViewLux uHTS Microplate Imager (PerkinElmer).
(§19) NOTES (numbers refer to Sequence numbers above)
(§20) 1, 2, 5. White Medium Binding Greiner 1536-well plates (Cat #789175-F, Greiner Bio-One, Monroe, NC); Reaction buffer: 50 mM Tris, pH 8.0, 3 mM MgCl2, 1 mM EDTA, 50 mM NaCl, 1 mM DTT, and 0.1 mg/mL BSA. Evaporation was prevented by covering assay plates with metal lids containing holes to allow gas diffusion.
(§21) 1. Six SMMTase were profiled: HNMT, GNMT, PNMT, COMT, NNMT, GAMT
(§22) 5. The corresponding substrate was used for each enzyme: HNMT - 5.3 uM Histamine; GNMT - >500 uM Glycine; PNMT - 16.2 uM Norephinephrine; COMT - 13.7 uM Norephinephrine; NNMT - 3.8 uM Nicotinamide; GAMT - 2.5 uM Guanidinoacetate.6, 8, 10. Room temperature
(§23) 6. Final reaction conditions: 10 nM COMT, 5 uM SAM, 15 uM norepinephrine, 50 mM Tris, pH 8.0, 3 mM MgCl2, 1 mM EDTA, 50 mM NaCl, 1 mM DTT, and 0.1 mg/mL BSA; refer to tables 2 and S1 for specific timing.
8. […]

[2] = target: Glycine N-methyltransferase (Homo sapiens) (UniProt Q14749); conditions: purified enzyme, MTase-Glo SAH luminescence; measured here: GNMT inhibition; at 40 µM; stronger effect = lower value
Chain of Glycine N-methyltransferase (Homo sapiens) (Q14749 whole entry, looked up): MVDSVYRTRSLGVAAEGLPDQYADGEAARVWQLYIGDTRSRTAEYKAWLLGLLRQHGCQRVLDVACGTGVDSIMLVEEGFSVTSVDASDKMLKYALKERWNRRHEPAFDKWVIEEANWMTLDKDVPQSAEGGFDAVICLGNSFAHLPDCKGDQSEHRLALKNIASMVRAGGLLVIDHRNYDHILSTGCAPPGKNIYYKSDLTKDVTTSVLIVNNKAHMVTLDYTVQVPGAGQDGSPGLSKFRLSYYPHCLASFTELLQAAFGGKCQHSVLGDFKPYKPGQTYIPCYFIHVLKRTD
From the text: as §1, §2, §3, §4, §5, §6, §7, §8, §9, §10, §11, §12, §13, §14, §15, §16, §17, §18, §19, §20, §21, §22, §23
8. […]

[3] = target: Guanidinoacetate N-methyltransferase (Homo sapiens) (UniProt Q14353); conditions: purified enzyme, MTase-Glo SAH luminescence; measured here: GAMT inhibition; at 40 µM; stronger effect = lower value
From the text: as §1, §2, §3, §4, §5, §6, §7, §8, §9, §10, §11, §12, §13, §14, §15, §16, §17, §18, §19, §20, §21, §22, §23
8. […]

[4] = target: Histamine N-methyltransferase (Homo sapiens) (UniProt P50135); conditions: purified enzyme, MTase-Glo SAH luminescence; measured here: HNMT inhibition; at 40 µM; stronger effect = lower value
Chain of Histamine N-methyltransferase (Homo sapiens) (P50135 whole entry, looked up): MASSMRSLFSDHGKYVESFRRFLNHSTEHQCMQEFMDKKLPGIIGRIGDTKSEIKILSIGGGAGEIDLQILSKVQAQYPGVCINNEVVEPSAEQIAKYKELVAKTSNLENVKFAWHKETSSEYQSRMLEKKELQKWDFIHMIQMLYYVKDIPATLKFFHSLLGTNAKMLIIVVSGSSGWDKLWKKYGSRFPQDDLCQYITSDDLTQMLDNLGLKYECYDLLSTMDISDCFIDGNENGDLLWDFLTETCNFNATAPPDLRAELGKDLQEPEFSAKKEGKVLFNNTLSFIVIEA
From the text: as §1, §2, §3, §4, §5, §6, §7, §8, §9, §10, §11, §12, §13, §14, §15, §16, §17, §18, §19, §20, §21, §22, §23
8. […]

[5] = target: Nicotinamide N-methyltransferase (Homo sapiens) (UniProt P40261); conditions: purified enzyme, MTase-Glo SAH luminescence; measured here: NNMT inhibition; at 40 µM; stronger effect = lower value
Chain of Nicotinamide N-methyltransferase (Homo sapiens) (P40261 whole entry, looked up): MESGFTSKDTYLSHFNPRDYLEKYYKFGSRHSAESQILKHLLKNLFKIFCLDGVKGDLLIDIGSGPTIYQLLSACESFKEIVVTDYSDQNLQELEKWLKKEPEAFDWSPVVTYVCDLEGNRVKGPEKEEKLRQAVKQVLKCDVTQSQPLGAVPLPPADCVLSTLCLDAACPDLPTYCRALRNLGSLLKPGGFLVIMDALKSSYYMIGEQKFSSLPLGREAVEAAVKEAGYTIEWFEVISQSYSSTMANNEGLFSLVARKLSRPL
From the text: as §1, §2, §3, §4, §5, §6, §7, §8, §9, §10, §11, §12, §13, §14, §15, §16, §17, §18, §19, §20, §21, §22, §23
8. […]

[6] = target: Phenylethanolamine N-methyltransferase (Homo sapiens) (UniProt P11086); conditions: purified enzyme, MTase-Glo SAH luminescence; measured here: PNMT inhibition; at 40 µM; stronger effect = lower value
Chain of Phenylethanolamine N-methyltransferase (Homo sapiens) (P11086 whole entry, looked up): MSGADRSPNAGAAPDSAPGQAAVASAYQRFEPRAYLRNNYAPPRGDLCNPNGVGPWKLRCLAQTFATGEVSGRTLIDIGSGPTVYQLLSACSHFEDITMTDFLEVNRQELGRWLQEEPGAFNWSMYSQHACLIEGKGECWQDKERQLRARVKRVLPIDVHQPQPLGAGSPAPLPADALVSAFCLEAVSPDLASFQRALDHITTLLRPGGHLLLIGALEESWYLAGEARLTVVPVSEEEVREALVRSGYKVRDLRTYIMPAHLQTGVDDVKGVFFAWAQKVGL
From the text: as §1, §2, §3, §4, §5, §6, §7, §8, §9, §10, §11, §12, §13, §14, §15, §16, §17, §18, §19, §20, §21, §22, §23
8. […]
% is set by controls: 0 for no effect and ±100 for the full control effect.

| SMILES | activity change, negative = inhibition [1] | activity change, negative = inhibition [2] | activity change, negative = inhibition [3] | activity change, negative = inhibition [4] | activity change, negative = inhibition [5] | activity change, negative = inhibition [6] |
| --- | --- | --- | --- | --- | --- | --- |
| CCC1c2cccn2-c2ccccc2CN1C(=O)Nc1cccc(C)c1C (stereo not given) | 2.68% (inactive) | -0.789% | 3.87% | -2.49% | -4.56% | 2.16% |
| CN(C)c1ccc(C2c3cccn3-c3ccccc3CN2C(=O)Nc2ccccc2)cc1 (stereo not given) | -1.13% (inactive) | 1.96% | -0.001% | -8% | -4.78% | -1.52% |
| NCC(O)c1ccc(O)cc1 (stereo not given) | 3.68% (active) | -1.52% | 3.17% | -74.4% | -9.18% | 11.4% |
| C[C@H]1O[C@@H](O[C@H]2CC[C@]3(CO)C4CC[C@]5(C)[C@@H](C6=CC(=O)OC6)CC[C@]5(O)[C@@H]4CC[C@H]3C2)[C@H](O)[C@H](O)[C@@H]1O[C@@H]1O[C@H](CO)[C@@H](O)[C@H](O)[C@H]1O (stereo not given in full) | -91.7% (active) | -5.56% | -4.58% | -5.35% | -16% | 0.37% |
| C#C[C@]1(O)CC[C@H]2[C@@H]3CC[C@H]4Cc5nc6nc7ccccc7n6cc5C[C@]4(C)[C@H]3CC[C@@]21C | -23.3% (active) | -13.8% | -29.6% | -17.3% | -52.4% | -33.3% |
| CC(=O)Nc1ccc(-c2ccc3n(c2=O)C[C@H]2C[C@@H]3CN(C3CCN(C)CC3)C2)cc1 | -5.08% (inactive) | -3.31% | -2.09% | -19.5% | -9.65% | 8.92% |
| CN(C)c1ccc(C2c3cccn3-c3ccccc3CN2C(=O)NCc2ccccc2)cc1 (stereo not given) | 0.57% (inactive) | 0.802% | 6.24% | -5.35% | -6.61% | -0.417% |
| COc1cccc(CC(=O)N2CCCCCC2CN2CCCC2)c1 (stereo not given) | 3.61% (inactive) | -1.59% | -5.27% | -5.48% | -4.35% | 0.866% |
| CO[C@H]1C[C@H](O[C@H]2CC[C@]3(CO)[C@H]4CC[C@]5(C)[C@@H](C6=CC(=O)OC6)CC[C@]5(O)[C@@H]4CC[C@]3(O)C2)O[C@H](C)[C@H]1O | -8.57% (inactive) | -6.2% | -5.89% | -0.519% | -17.6% | -14.3% |
| COC(=O)c1ccccc1NC(=O)N1Cc2ccccc2-n2cccc2C1c1ccccc1Cl (stereo not given) | 3.56% (inactive) | 11.4% | 3.31% | 5.36% | 0.178% | 5.41% |
| COC1CC(O[C@H]2CC[C@@]3(C)C(CCC4C3CC[C@]3(C)[C@@H](C5=CC(=O)OC5)CC[C@]43O)C2)OC(C)C1O (stereo not given in full) | -9.86% (inactive) | -6.87% | -29.4% | 1.18% | -27.7% | -12.7% |
| CCc1ccc(C2c3cccn3-c3ccccc3CN2C(=O)Nc2cc(C)cc(C)c2)cc1 (stereo not given) | 5.19% (inactive) | 9.8% | 0.9% | 2.8% | 4.04% | 7.84% |
| CCc1ccccc1NC(=O)N1Cc2ccccc2-n2cccc2C1c1ccccc1Cl (stereo not given) | -0.522% (inactive) | 4.4% | 3.52% | -2.61% | 1.65% | 1.03% |
| COCC1CN(Cc2ccsc2)CC12CCNCC2 (stereo not given) | -8.14% (inactive) | -4.38% | -6.87% | -9.72% | -11.7% | -11.5% |
| COc1cccc([C@H]2CN(c3cc(C)nc(N)n3)[C@@H]3C4CCN(CC4)[C@H]23)c1 | -2.54% (inactive) | -5.12% | -8.6% | -24.3% | -8.14% | -9.36% |
